# Results filed as inconclusive are left out. Entries that show only a call come without a potency. Active and inactive are the calls of the source. Unless noted, the call rests on the fitted dose curve; in most records, active means well fitted curve in the direction sought with a large enough effect in the repeat runs; inconclusive means weak or mixed curves; inactive means no such curve, though single readings can be large; an effect the other way counts as inactive or inconclusive.
# Assays:
# [1] = qHTS assay to identify small molecule antagonists of the thyroid receptor (TR) signaling pathway - cell viability counter screen (AID 743064); further: nearly all actives have a fitted effect of over 50% in size
# Outline: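 Compounds were tested on GH3.TRE-Luc cells in the presence of T3 at 1 nM final. Following 23.5 h at 37 °C, cell viability was quantified by CellTiter-Fluor.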
# [2] = qHTS assay to identify small molecule antagonists of the thyroid receptor (TR) signaling pathway (AID 743065); further: nearly all actives have a fitted effect of over 55% in size; further: potency means the concentration at half of the fitted maximal effect
# Outline: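 Antagonism measured as loss of luciferase signal in GH3 cells stably carrying a TRE-luciferase reporter, co-treated with compound and T3 (1 nM final) for 23.5 h at 37 C. Viability was read in the same well by CellTiter-Fluor.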
# [3] = system: thyroid hormone receptor (rat, GH3 cells); experiment: qHTS assay to identify small molecule agonists of the thyroid receptor (TR) signaling pathway (AID 743066; calls by dose curve)
# [4] = qHTS assay to identify small molecule antagonists of the estrogen receptor alpha (ER-alpha) signaling pathway - cell viability counter screen (AID 743074; calls by dose curve;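 further: HEK293 cells carrying ER-alpha-UAS-bla reporter stimulated with 17beta-estradiol; nearly all actives have a fitted effect of over 45% in size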)
# [5] = qHTS assay to identify small molecule antagonists of the estrogen receptor alpha (ER-alpha) signaling pathway using the BG1 cell line - cell viability counter screen (AID 743081);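 further: compound given together with 17beta-estradiol as the ER stimulus; series mostly up to about 70 µM; nearly all actives have a fitted effect of over 45% in size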
# [6] = qHTS assay to identify small molecule that activate the aryl hydrocarbon receptor (AhR) signaling pathway - cell viability counter screen (AID 743086);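 further: HepG2 liver cells carrying the AhR DRE luciferase reporter; series mostly up to about 70 µM; nearly all actives have a fitted effect of over 45% in size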
# Outline: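 Cytotoxicity counter screen: CellTiter-Fluor signal (30 min, 37 C) in 4000 HepG2 cells/well carrying the DRE-luciferase reporter, following 24 h compound exposure at 37 C.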
# [7] = qHTS assay for small molecule agonists of the antioxidant response element (ARE) signaling pathway - cell viability counter screen (AID 743203; calls by dose curve; further: nearly all actives have a fitted effect of over 55% in size)
# Outline: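 Cytotoxicity was tested in parallel with the ARE reporter screen. ARE-bla HepG2 cells were exposed to compounds for 16 hrs, and viability was taken from CellTiter-Glo luminescence.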
# [8] = qHTS assay for small molecule activators of the heat shock response signaling pathway - cell viability counter screen (AID 743209); further: nearly all actives have a fitted effect of over 50% in size
# Outline: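 Cytotoxicity counter screen run in parallel with the HSE beta-lactamase reporter, using the same wells. HeLa HSE-bla cells received compound for 5 h at 37 C; ATP-based CellTiter-Glo luminescence was measured after 30 min at room temperature.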
# [9] = qHTS assay for small molecule activators of the heat shock response signaling pathway (AID 743210; active means well fitted activation curve with a large enough effect in the signal ratio in the repeat runs, with a control signal flat, not every such curve was filed as active; the % refers to the signal ratio; further: series mostly up to about 63 µM)
# Outline: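 Compound exposure lasted 5 h at 37 C in HeLa cells carrying a heat-shock-element-driven beta-lactamase reporter. Read-out: fluorescence intensity after 2.5 h room-temperature loading with LiveBLAzer B/G FRET substrate.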
# Aromatase (Homo sapiens) = Aromatase (Homo sapiens) (UniProt P11511); experiment: qHTS assay to identify aromatase inhibitors (AID 743083); further: series mostly up to about 70 µM; nearly all actives have a fitted effect of over 55% in size
# Chain of Aromatase (Homo sapiens) (P11511 whole entry, looked up): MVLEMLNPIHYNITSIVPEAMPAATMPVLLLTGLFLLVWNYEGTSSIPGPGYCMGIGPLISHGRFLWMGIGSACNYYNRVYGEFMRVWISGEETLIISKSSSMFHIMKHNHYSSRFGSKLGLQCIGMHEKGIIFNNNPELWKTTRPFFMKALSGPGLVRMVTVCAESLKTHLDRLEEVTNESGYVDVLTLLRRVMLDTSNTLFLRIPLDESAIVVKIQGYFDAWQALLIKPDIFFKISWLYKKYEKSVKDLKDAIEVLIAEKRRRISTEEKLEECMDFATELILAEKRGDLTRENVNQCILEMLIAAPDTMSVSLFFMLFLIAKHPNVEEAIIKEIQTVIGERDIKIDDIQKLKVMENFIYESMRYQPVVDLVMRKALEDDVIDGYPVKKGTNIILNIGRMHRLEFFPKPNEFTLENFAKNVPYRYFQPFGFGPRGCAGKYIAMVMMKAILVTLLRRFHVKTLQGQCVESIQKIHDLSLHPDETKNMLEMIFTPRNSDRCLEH
# [10] = qHTS assay to identify aromatase inhibitors - cell viability counter screen (AID 743084);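 further: cells stimulated with testosterone during compound exposure; nearly all actives have a fitted effect of over 55% in size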
# [11] = target: Aryl hydrocarbon receptor (Homo sapiens) (UniProt P35869); experiment: qHTS assay to identify small molecule that activate the aryl hydrocarbon receptor (AhR) signaling pathway (AID 743085); further: nearly all actives have a fitted effect of over 15% in size; further: potency means the concentration at half of the fitted maximal effect;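 on activation: HG2L7.5c1 human HepG2 liver cells with stably integrated DRE-driven firefly reporter; series mostly up to about 70 µM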
# Chain of Aryl hydrocarbon receptor (Homo sapiens) (P35869 whole entry, looked up): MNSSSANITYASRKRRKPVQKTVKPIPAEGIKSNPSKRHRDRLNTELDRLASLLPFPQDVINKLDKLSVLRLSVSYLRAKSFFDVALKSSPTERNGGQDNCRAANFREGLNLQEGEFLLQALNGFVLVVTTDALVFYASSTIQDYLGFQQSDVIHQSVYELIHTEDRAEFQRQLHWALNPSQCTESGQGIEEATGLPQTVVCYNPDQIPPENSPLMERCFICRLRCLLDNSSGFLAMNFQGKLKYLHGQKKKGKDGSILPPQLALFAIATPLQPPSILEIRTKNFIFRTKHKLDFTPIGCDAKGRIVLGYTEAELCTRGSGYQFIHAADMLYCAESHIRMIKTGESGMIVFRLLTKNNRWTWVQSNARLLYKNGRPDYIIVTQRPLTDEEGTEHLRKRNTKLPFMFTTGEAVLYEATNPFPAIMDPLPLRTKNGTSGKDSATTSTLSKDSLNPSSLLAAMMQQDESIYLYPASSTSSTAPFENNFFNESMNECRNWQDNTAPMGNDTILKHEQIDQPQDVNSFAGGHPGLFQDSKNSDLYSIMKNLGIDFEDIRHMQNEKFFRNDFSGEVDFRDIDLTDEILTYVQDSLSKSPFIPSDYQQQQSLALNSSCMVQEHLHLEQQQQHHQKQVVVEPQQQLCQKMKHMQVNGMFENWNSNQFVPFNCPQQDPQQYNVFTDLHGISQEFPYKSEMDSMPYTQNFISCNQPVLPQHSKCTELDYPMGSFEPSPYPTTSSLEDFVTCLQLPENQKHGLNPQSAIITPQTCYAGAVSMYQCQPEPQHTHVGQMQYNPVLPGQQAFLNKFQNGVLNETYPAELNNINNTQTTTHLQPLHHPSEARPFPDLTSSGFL
# Outline: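 24 h compound exposure, 37C, HepG2-derived HG2L7.5c1 cells with DRE-responsive luciferase. Readouts: fluorescence viability, then luminescence at room temperature after 30 min.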
# [12] = target: Peroxisome proliferator-activated receptor gamma (Homo sapiens) (UniProt P37231); experiment: qHTS assay to identify small molecule agonists of the peroxisome proliferator-activated receptor gamma (PPARg) signaling pathway (AID 743094; active means well fitted activation curve with a large enough effect in the signal ratio in the repeat runs, not every such curve was filed as active; the % refers to the signal ratio)
# Chain of Peroxisome proliferator-activated receptor gamma (Homo sapiens) (P37231 whole entry, looked up): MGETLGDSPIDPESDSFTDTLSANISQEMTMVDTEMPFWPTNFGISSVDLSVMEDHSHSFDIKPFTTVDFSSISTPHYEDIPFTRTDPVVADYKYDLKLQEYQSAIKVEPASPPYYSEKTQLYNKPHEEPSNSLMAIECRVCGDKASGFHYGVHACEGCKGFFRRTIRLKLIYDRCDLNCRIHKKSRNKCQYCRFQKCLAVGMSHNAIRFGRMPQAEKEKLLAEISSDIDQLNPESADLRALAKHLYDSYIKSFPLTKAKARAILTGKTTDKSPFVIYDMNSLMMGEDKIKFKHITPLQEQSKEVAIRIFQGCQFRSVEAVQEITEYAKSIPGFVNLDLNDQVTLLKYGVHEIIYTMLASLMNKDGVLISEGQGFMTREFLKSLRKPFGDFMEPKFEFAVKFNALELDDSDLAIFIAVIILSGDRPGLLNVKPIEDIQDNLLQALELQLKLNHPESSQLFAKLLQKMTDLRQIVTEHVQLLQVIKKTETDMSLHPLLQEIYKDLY
# Outline: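 Cells from the PPARg UAS-bla HEK293H line are plated and incubated 5 h at 37C. Compounds in DMSO are pinned in and left 17 h at 37C. LiveBLAzer B/G substrate is then added for 1 h at room temperature before fluorescence is measured.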
# [13] = qHTS assay for small molecule agonists of the antioxidant response element (ARE) signaling pathway (AID 743202; active means well fitted activation curve with a large enough effect in the signal ratio in the repeat runs, not every such curve was filed as active; the % refers to the signal ratio)
# Outline: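 After 16 hours of compound treatment at 37 C, HepG2 cells with a stably integrated ARE-driven beta-lactamase reporter were loaded 2 hours at room temperature with LiveBLAzer B/G FRET substrate and fluorescence intensity measured.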
# [14] = target: Peroxisome proliferator-activated receptor gamma (Homo sapiens) (UniProt P37231); experiment: qHTS assay to identify small molecule antagonists of the peroxisome proliferator-activated receptor gamma (PPARg) signaling pathway (AID 743191; calls by dose curve; further: series mostly up to about 63 µM; nearly all actives have a fitted effect of over 30% in size)
# Outline: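 Beta-lactamase reporter under UAS control in HEK293H PPARg-bla cells; compound treatment 17 h at 37C. Read-out: fluorescence intensity after 1 h room-temperature incubation with LiveBLAzer B/G FRET substrate.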
# [15] = target: Estrogen receptor (Homo sapiens) (UniProt P03372); experiment: qHTS assay to identify small molecule antagonists of the estrogen receptor alpha (ER-alpha) signaling pathway (AID 743069; active means well fitted curve in the direction sought with a large enough effect in the signal ratio in the repeat runs, not every such curve was filed as active; the % refers to the signal ratio)
# Chain of Estrogen receptor (Homo sapiens) (P03372 whole entry, looked up): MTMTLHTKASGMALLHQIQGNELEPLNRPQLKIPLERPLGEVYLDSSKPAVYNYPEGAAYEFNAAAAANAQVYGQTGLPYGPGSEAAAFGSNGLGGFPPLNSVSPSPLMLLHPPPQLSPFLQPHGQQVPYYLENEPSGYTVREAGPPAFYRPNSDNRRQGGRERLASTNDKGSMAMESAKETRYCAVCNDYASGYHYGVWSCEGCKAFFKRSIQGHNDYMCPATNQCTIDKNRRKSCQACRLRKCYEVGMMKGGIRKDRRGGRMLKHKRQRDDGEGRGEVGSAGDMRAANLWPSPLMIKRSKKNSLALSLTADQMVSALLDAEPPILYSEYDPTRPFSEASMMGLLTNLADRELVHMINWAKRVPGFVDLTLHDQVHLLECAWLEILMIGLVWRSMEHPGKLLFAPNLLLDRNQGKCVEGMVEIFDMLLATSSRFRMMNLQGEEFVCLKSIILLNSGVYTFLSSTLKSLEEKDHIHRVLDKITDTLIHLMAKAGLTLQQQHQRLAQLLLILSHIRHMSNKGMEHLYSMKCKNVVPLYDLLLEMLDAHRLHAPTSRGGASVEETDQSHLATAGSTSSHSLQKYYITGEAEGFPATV
# Outline: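 Antagonist mode: compounds in DMSO were co-added with 17beta-estradiol to ER-alpha-bla HEK293 cells (2% charcoal-stripped serum) and left 18 h at 37C. Reporter inhibition was measured as FRET fluorescence after 2 h LiveBLAzer substrate at room temperature.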
# [16] = target: Estrogen receptor (Homo sapiens) (UniProt P03372); experiment: qHTS assay to identify small molecule agonists of the estrogen receptor alpha (ER-alpha) signaling pathway (AID 743075; calls by dose curve;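 further: HEK293 GripTite cells with ER-alpha and UAS-driven beta-lactamase reporter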)
# [17] = target: Estrogen receptor (Homo sapiens) (UniProt P03372); experiment: qHTS assay to identify small molecule agonists of the estrogen receptor alpha (ER-alpha) signaling pathway using the BG1 cell line (AID 743079); further: nearly all actives have a fitted effect of over 20% in size
# [18] = qHTS assay to identify small molecule antagonists of the estrogen receptor alpha (ER-alpha) signaling pathway using the BG1 cell line (AID 743080; calls by dose curve;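 further: BG1 cells stimulated with 17beta-estradiol alongside compound; series mostly up to about 70 µM; nearly all actives have a fitted effect of over 25% in size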)
# Outline: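 Endogenous full-length ER-alpha in BG1-Luc-4E2 cells drives a stably integrated 4×ERE luciferase gene; compounds were tested against 17beta-estradiol over 21.5 h, with luminescence and multiplexed viability fluorescence recorded.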
# [19] = qHTS assay to identify small molecule antagonists of the peroxisome proliferator-activated receptor gamma (PPARg) signaling pathway - cell viability counter screen (AID 743194); further: nearly all actives have a fitted effect of over 55% in size
# Outline: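 Viability was measured as CellTiter-Glo luminescence in GeneBLAzer PPARg UAS-bla HEK293H cells. These cells had been exposed 17 h at 37 C to compounds together with rosiglitazone at 50 nM final, with the beta-lactamase readout taken in the same wells.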
Compound,Potency [1],Potency [2],outcome [3],Potency [4],outcome [5],Potency [6],outcome [7],outcome [8],outcome [9],outcome (Aromatase (Homo sapiens)),Potency [10],Potency [11],Potency [12],Potency [13],Potency [14],Potency [15],Potency [16],Potency [17],Potency [18],outcome [19]
C=C(C)C(=O)OCC1CCCO1 (stereo not given),inactive,inactive,inactive,inactive,inactive,inactive,inactive,inactive,inactive,–,–,–,–,–,–,–,–,–,–,–
CC(C)[C@H]1CC[C@@H](C)CC1=O,inactive,–,–,inactive,inactive,inactive,inactive,inactive,inactive,inactive,inactive,inactive,inactive,inactive,–,–,–,–,–,–
O=S(=O)(O)c1cccc2c(S(=O)(=O)O)cccc12,inactive,–,inactive,inactive,–,inactive,inactive,inactive,–,inactive,inactive,–,inactive,inactive,inactive,–,–,–,–,–
CN1C(C)(C)CC(O)CC1(C)C,inactive,–,–,inactive,inactive,inactive,inactive,inactive,inactive,inactive,inactive,–,inactive,inactive,–,inactive,inactive,inactive,inactive,inactive
CCN(CC#N)c1cccc(C)c1,inactive,–,–,inactive,inactive,inactive,inactive,inactive,inactive,inactive,inactive,inactive,inactive,–,–,inactive,inactive,inactive,inactive,inactive
CCCO[Si](OCCC)(OCCC)OCCC,inactive,–,–,inactive,inactive,inactive,–,inactive,inactive,inactive,inactive,inactive,inactive,–,–,inactive,inactive,inactive,–,inactive
NC(=O)N[C@@H](CCC(=O)O)C(=O)O,inactive,inactive,inactive,inactive,inactive,inactive,inactive,inactive,inactive,–,–,–,–,inactive,–,–,–,–,–,–
NO,inactive,inactive,–,inactive,inactive,inactive,inactive,inactive,inactive,inactive,inactive,inactive,–,inactive,–,–,–,–,–,inactive
CO[C@@]1(NC(=O)C(C(=O)O)c2ccc(O)cc2)C(=O)N2C(C(=O)O)=C(CSc3nnnn3C)CO[C@@H]21 (stereo not given in full),inactive,–,–,inactive,–,inactive,inactive,inactive,inactive,inactive,inactive,inactive,inactive,inactive,–,inactive,inactive,inactive,–,–
Cc1ccc(C(=O)c2ccc(CC(=O)O)n2C)cc1,inactive,–,inactive,inactive,inactive,–,inactive,inactive,–,inactive,inactive,inactive,inactive,inactive,–,–,inactive,inactive,–,inactive
COc1cc2c(cc1OC)-c1cc3ccc(OC)c(OC)c3c[n+]1CC2,inactive,–,–,inactive,inactive,inactive,inactive,inactive,–,inactive,–,–,inactive,inactive,inactive,–,–,–,–,inactive
CO/N=C(\C(=O)N[C@@H]1C(=O)N2C(C(=O)O)=C(CSc3nc(=O)c(O)nn3C)CS[C@H]12)c1csc(N)n1,inactive,–,inactive,inactive,inactive,inactive,inactive,–,–,inactive,inactive,inactive,inactive,–,inactive,inactive,inactive,–,inactive,–
CC(C#N)(CCC(=O)O)N=NC(C)(C#N)CCC(=O)O (stereo not given),inactive,inactive,–,inactive,inactive,inactive,inactive,inactive,inactive,inactive,inactive,inactive,inactive,inactive,inactive,–,–,–,–,inactive
NC(=O)Cc1cccc2ccccc12,inactive,–,–,inactive,inactive,inactive,inactive,inactive,inactive,inactive,inactive,inactive,inactive,–,inactive,–,–,–,–,inactive
CCOC(=O)CCC(=O)OCC,–,inactive,inactive,inactive,inactive,inactive,inactive,inactive,–,inactive,inactive,inactive,inactive,inactive,inactive,inactive,inactive,inactive,inactive,inactive
CC(=O)Nc1ccc(OCC(O)CNC(C)C)cc1 (stereo not given),inactive,–,–,inactive,inactive,inactive,inactive,inactive,inactive,inactive,inactive,inactive,inactive,inactive,inactive,–,–,–,–,inactive
CC(C)(C)C(=O)Oc1ccc(S(=O)(=O)Nc2ccccc2C(=O)NCC(=O)O)cc1,inactive,–,inactive,inactive,–,inactive,inactive,inactive,–,inactive,inactive,11.9 µM (active),inactive,inactive,inactive,inactive,inactive,inactive,inactive,inactive
CC(C)C(=O)OC(=O)C(C)C,inactive,inactive,inactive,inactive,inactive,inactive,inactive,inactive,inactive,–,–,–,–,–,–,–,–,–,–,–
C=CN1CCCCCC1=O,inactive,–,–,inactive,inactive,inactive,inactive,inactive,inactive,–,–,–,–,inactive,–,–,–,–,–,inactive

Compound,Potency [1],Potency [2],outcome [3],Potency [4],outcome [5],Potency [6],outcome [7],outcome [8],outcome [9],outcome (Aromatase (Homo sapiens)),Potency [10],Potency [11],Potency [12],Potency [13],Potency [14],Potency [15],Potency [16],Potency [17],Potency [18],outcome [19]
C[C@@H]1C[C@H]2[C@@H]3C[C@H](F)C4=CC(=O)C(Cl)=C[C@]4(C)[C@@]3(F)[C@@H](O)C[C@]2(C)[C@@]1(O)C(=O)CO,inactive,–,inactive,inactive,inactive,inactive,inactive,inactive,–,inactive,inactive,inactive,inactive,inactive,–,–,inactive,inactive,–,inactive
CC(C(=O)O)c1cccc(Oc2ccccc2)c1 (stereo not given),inactive,–,inactive,inactive,inactive,inactive,inactive,inactive,–,inactive,–,inactive,–,–,–,–,–,–,–,inactive
Clc1cc(Cl)c(Cl)nc1Cl,inactive,inactive,inactive,–,inactive,inactive,inactive,inactive,inactive,inactive,–,–,inactive,–,inactive,–,–,–,–,inactive
Cc1c(N)c(=O)n(-c2ccccc2)n1C,inactive,inactive,inactive,inactive,–,inactive,inactive,inactive,inactive,inactive,inactive,inactive,–,–,–,–,–,–,–,inactive
CCCCCCCCCC[N+](C)(C)[O-],inactive,–,–,inactive,inactive,inactive,inactive,inactive,inactive,inactive,inactive,inactive,–,–,–,inactive,inactive,inactive,–,–
Clc1cc(Cl)cc(Cl)c1,inactive,–,–,inactive,inactive,inactive,inactive,inactive,inactive,inactive,inactive,inactive,inactive,inactive,–,inactive,inactive,inactive,inactive,inactive
NC(CCC(=O)O)C(=O)O (stereo not given),inactive,–,inactive,inactive,inactive,inactive,inactive,inactive,–,inactive,inactive,inactive,inactive,–,inactive,inactive,inactive,inactive,–,inactive
CCCCS(=O)(=O)N[C@@H](Cc1ccc(OCCCCC2CCNCC2)cc1)C(=O)O,inactive,–,inactive,–,inactive,inactive,inactive,inactive,–,inactive,inactive,–,inactive,inactive,inactive,inactive,inactive,inactive,inactive,–
FB(F)F,inactive,–,inactive,inactive,inactive,inactive,inactive,inactive,–,inactive,inactive,inactive,inactive,inactive,–,inactive,inactive,inactive,–,inactive
CC12CCC(C(=O)C1=O)C2(C)C (stereo not given),inactive,inactive,inactive,–,inactive,inactive,inactive,inactive,inactive,inactive,inactive,inactive,inactive,inactive,–,–,–,–,–,inactive
O=C1NC(=O)C2CC=CCC12 (stereo not given),inactive,inactive,inactive,inactive,inactive,inactive,inactive,inactive,inactive,–,–,–,–,inactive,–,–,–,–,–,–
CC[N+](CC)(CC(=O)Nc1c(C)cccc1C)Cc1ccccc1 (tested in a mixture with another compound),inactive,–,–,inactive,inactive,inactive,inactive,inactive,–,inactive,inactive,–,inactive,inactive,inactive,–,–,–,–,–
CCOCC(C)O (stereo not given),inactive,–,–,inactive,inactive,–,inactive,inactive,inactive,inactive,inactive,inactive,inactive,inactive,inactive,inactive,inactive,inactive,inactive,inactive
CC1=C(C/C=C(\C)CCC[C@H](C)CCC[C@H](C)CCCC(C)C)C(=O)c2ccccc2C1=O,inactive,inactive,inactive,–,inactive,inactive,–,inactive,inactive,inactive,inactive,26.6 µM (active),inactive,–,–,–,–,–,–,inactive
NCCCC(N)(C(=O)O)C(F)F (stereo not given),inactive,–,inactive,inactive,inactive,inactive,inactive,–,–,–,–,–,–,inactive,–,–,–,–,–,–
COc1cccc(OC)c1C(=O)N[C@@H]1C(=O)N2[C@@H]1SC(C)(C)[C@@H]2C(=O)O,–,–,–,inactive,inactive,inactive,inactive,inactive,–,inactive,–,inactive,inactive,–,–,–,–,–,–,inactive
C[N+](C)(C)CCCCCCCCCC[N+](C)(C)C,–,–,–,inactive,inactive,inactive,inactive,inactive,–,–,inactive,–,inactive,inactive,–,inactive,inactive,inactive,–,inactive
CN1CCC(=C2c3ccccc3CCc3cccnc32)CC1,–,23.7 µM (active),inactive,inactive,inactive,inactive,inactive,inactive,inactive,inactive,inactive,inactive,–,inactive,inactive,inactive,inactive,inactive,inactive,inactive

# — PubChem BioAssay (Tox21)
